Pol kappa inh-1 – inhibitors of human DNA polymerase kappa; 400,000 tested, 0.53% active; Q9UBT6; Potency, µM (titrated, usually from 107 µM), for inactives: at the top dose activity, negative = inhibition, usual class: inhibitors; purified Pol kappa, fluorescent DNA synthesis assay, 10 min; further: on the % scale 0 is the no-effect control and ±100 the full control effect
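Here, compound and 10 nM enzyme are combined for 15 min at room temperature; adding 50 nM substrate (final) starts DNA synthesis, tracked by fluorescence at 0 and 10 min against buffer-only wells.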
APE1 inh – APE1 (human) endonuclease inhibition; 350,000 tested, 0.35% active; recombinant APE1, TAMRA/BHQ-2 abasic DNA cleavage fluorescence; P27695; AID 2517; Potency, µM (top dose mostly 65.8 µM), without a hit: at the highest dose activity change, negative = inhibition, hits mostly inhibitors;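 further: plate controls were vehicle for no effect and reference inhibitor for full effect; nearly all actives have a fitted effect of over 55% in size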
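Compound pre-exposure to 0.75 nM APE1, 15 min at ambient temperature. Reaction initiated with 50 nM TAMRA/BHQ-2 THF substrate, read immediately in kinetic mode, 525 nm excitation, 598 nm emission.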
GLS inh – blocks human kidney-isoform glutaminase activity. 410,000 tested, 0.21% active. Potency, µM (series often up to 45.5 µM), for inactives: top-dose activity change, negative = inhibition, hits mostly inhibitors. GLS enzymatic activity, qHTS titration; further: on the % scale 0 is the no-effect control and ±100 the full control effect
Target sequence (O94925 whole entry, looked up, canonical isoform): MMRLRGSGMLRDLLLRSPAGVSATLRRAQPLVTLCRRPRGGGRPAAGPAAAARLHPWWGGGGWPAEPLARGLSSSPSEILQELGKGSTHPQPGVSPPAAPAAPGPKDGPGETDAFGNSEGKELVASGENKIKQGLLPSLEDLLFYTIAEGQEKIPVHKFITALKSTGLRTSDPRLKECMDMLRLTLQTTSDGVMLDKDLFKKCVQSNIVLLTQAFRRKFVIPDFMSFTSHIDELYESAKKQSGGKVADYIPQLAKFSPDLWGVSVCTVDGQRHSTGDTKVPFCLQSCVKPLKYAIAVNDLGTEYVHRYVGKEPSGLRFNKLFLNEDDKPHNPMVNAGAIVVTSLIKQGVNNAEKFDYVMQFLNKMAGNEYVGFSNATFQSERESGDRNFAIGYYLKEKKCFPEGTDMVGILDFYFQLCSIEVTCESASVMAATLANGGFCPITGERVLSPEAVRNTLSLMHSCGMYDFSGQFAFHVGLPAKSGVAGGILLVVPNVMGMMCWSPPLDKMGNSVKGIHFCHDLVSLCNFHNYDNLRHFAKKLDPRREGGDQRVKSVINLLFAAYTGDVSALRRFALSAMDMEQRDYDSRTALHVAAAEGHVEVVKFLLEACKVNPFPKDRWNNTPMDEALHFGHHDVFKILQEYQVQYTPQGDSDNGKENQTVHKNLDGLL
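Compounds were pin-transferred onto hKGA, after which L-glutamine (1 mM solution) and a detection mix of glutamate oxidase, HRP and Amplex Red were added. Initial and 30 min RT fluorescence reads were collected.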
POLB inh – blocks human DNA polymerase beta activity | Pol beta primer extension/strand displacement, fluorescence kinetic | 340,000 tested, 1.3% active | P06746 | AID 485314 | Potency, µM (series often up to 114 µM), without a hit: at the highest dose activity change, negative = inhibition, actives largely listed as inhibitors; further: on the % scale 0 is the no-effect control and ±100 the full control effect
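10 nM enzyme + cpd, 15 min RT; start with substrate 50 nM final; read 0 min and after 10 min RT. Corrected, normalized data; 4-parameter Hill curve fit.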
Pol eta inh-1 – blocks human DNA polymerase eta activity. Q9Y253. recombinant Pol eta, fluorescent DNA replication assay. Potency, µM (top dose mostly 114 µM), inactives show at the top dose activity change, negative = inhibition, hits mostly inhibitors. 390,000 tested, 1.2% active. AID 588591; further: on the % scale 0 is the no-effect control and ±100 the full control effect
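Pol eta (10 nM) was preincubated with compounds for 15 min at room temperature, after which fluorescent replication substrate (50 nM final) was added to start the reaction. Fluorescence was read kinetically at 0 and 10 min.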
POLI inh – blocks human DNA polymerase iota activity | 390,000 tested, 1% active | Pol iota fluorescent replication assay, 10 min | Potency, µM (doses to about 115 µM), for inactives: top-dose activity, negative = inhibition, usual class: inhibitors
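Pol iota at 10 nM preincubated 15 min with compounds at room temperature; reaction started with fluorescent substrate, 50 nM final. Fluorescence read kinetically at 0 and 10 min; buffer-only wells as negative control.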
PGK validate – validation of Trypanosoma brucei phosphoglycerate kinase inhibitors; TbPGK coupled GAPDH assay, Kinase-Glo luminescence; shares compounds with Pol kappa inh-1; 500 tested, 79% active; Potency, µM (highest dose often 57.5 µM), inactives show at the top dose activity change, negative = inhibition, usual class: inhibitors; further: on the % scale 0 is the no-effect control and ±100 the full control effect; nearly all actives have a fitted effect of over 65% in size
Pol iota confirm – Confirm cherry-picked inhibitors of human polymerase iota; 1,500 tested, 77% active; AID 720496; Pol iota primer extension, TAMRA/BHQ fluorescence; shares compounds with Pol kappa inh-1; Potency, µM, actives largely listed as inhibitors
Pol kappa inh-2 – Pol kappa (human) inhibition, cherry-pick confirmation; shares compounds with Pol eta inh-1; purified Pol-kappa, fluorescent strand-displacement substrate; Potency, µM, usual class: inhibitors; 920 tested, 76% active; AID 720501
Pol eta inh-2 – confirmation of human DNA polymerase eta inhibitors; shares compounds with Pol eta inh-1; Pol eta primer extension, TAMRA/BHQ fluorescence, 10 min; Potency, µM, most hits filed as inhibitors; 2,600 tested, 64% active; AID 720502
* = called active by the depositor; ? = inconclusive; . = not tested or not shown; ! = not confirmed by another sample; [ ] = another dose, or the depositor's remark. This is a sample that favours compounds with a hit; in the whole collection about 2.4% have one here. The call rests on the fitted dose curve; in most records, active means well fitted curve in the direction sought with a large enough effect; inconclusive means small, poorly fitted or top-dose-only effect, or another doubt; inactive means no such curve, though single readings can be large; an effect the other way counts as inactive or inconclusive. Potency means the concentration at half of the fitted maximal effect.

SMILES | Pol kappa inh-1 | APE1 inh | GLS inh | POLB inh | Pol eta inh-1 | POLI inh | Pol iota confirm | Pol kappa inh-2 | Pol eta inh-2 | others
Cc1cc(C)n2nc(C(=O)N/N=C/c3c4ccccc4cc4ccccc34)nc2n1 | -16% | -3% | -6% | ? | ? | -1% | 67* | . | ?
COc1ccccc1N1CCN(C2CCCN(C(=O)c3oc(C)cc3C)C2)CC1 (stereo unspecified) | -15% | -4% | -3% | 4% | -4% | 9% | . | . | .
O=C(Nc1cccc(-c2nc3ccccc3s2)c1)c1cc(=O)c2ccccc2o1 | -12% | 0% | -23% | ? | ? | 34% | ? | . | .
COc1cccc(C(=O)OCC(=O)Nc2sc3c(c2C(N)=O)CCC3)c1O | 79µM* | ? | -1% | . | 22µM* | 20µM* | 42* | 27* | 30*
O=C(O)c1ccc(/C=C/c2ccc3cccc(O)c3n2)cc1 | -35% | -2% | 2% | ? | 79µM* | ? | 24* | 19* | ?
COc1ccc(CN(C(=O)/C=C/c2ccco2)C2CCS(=O)(=O)C2)cc1 (stereo unspecified) | ? | ? | 4% | 20µM* | 50µM* | 18µM* | 53* | . | 85*
CC1(OC(=O)c2ccc(Cl)nc2)C(=O)C=C2C=C3CCCN3C=C2C1=O (stereo unspecified) | 50µM* | ? | ? | 25µM* | 14µM* | ? | 67* | . | 48*
CCCCC1NC(C(=O)O)CS1 (stereo unspecified) | 2% | -1% | -10% | -29% | -8% | 126% | . | . | .
CC(=O)OC[C@H]1O[C@@](COC(C)=O)(O[C@H]2O[C@H](COC(C)=O)[C@@H](OC(C)=O)[C@H](OC(C)=O)[C@H]2OC(C)=O)[C@@H](OC(C)=O)[C@@H]1OC(C)=O | -1%[19.4 µM] | . | 7% | . | . | . | . | . | .
Cc1cccc(NC(=O)Cn2c(O)c(N=NC(=O)c3ccccc3O)c3ccccc32)c1 | -15% | 2% | 6% | 16µM* | 45µM* | 91% | 47* | . | ?
COc1ccc(Cn2c(SCc3ccc(C(=O)NC4CCCCC4)cc3)nc3ccncc32)cc1 | 7% | . | -3% | 4% | 6% | -7% | . | . | .
COc1ccc(O)c(/C=N/NC(=S)Nc2cccc(S(=O)(=O)N(C)C)c2)c1 | -14% | 24% | 17% | -2% | -9% | 11% | . | . | .
CC(C)(C)C1CCc2c(sc(NC(=O)CCC(=O)O)c2C(=O)Nc2ccccc2C(F)(F)F)C1 (stereo unspecified) | -25% | . | 11% | ? | ? | ? | ? | . | .
O=C(O)CCN1C(=O)/C(=C\c2cccc(Oc3ccccc3)c2)SC1=S | ? | 16% | -16% | ? | 40µM* | 25µM* | ? | . | 76*
O=C(CSc1nnc(NC(=O)c2ccc(F)cc2)s1)NCc1ccco1 | -31% | -22% | -3% | -9% | 4% | -11% | . | . | .
COc1ccc(/C=C2/SC(=S)N(CCC(=O)O)C2=O)cc1 | -13% | -5% | 1% | 22% | -9% | -5%[58.9 µM] | . | . | .
Cc1cccc(Oc2cc(NC(=O)c3ccccc3)cc([N+](=O)[O-])c2)c1 | -1% | -1% | -2% | -21% | ? | -12% | . | . | .
O=C(CCCCCn1c(SCc2ccncc2)nc2ccccc2c1=O)NCc1ccco1 | ? | ? | 13% | 40µM* | 79µM* | 14µM* | 47* | . | 76*
COc1ccc2c([N+](=O)[O-])c(Cl)[nH]c2c1 | 50µM* | 2% | 2% | -20% | 20µM* | 11µM* | 38* | . | 27*
COc1ccc(C(=O)N/N=C/c2ccc(OC(=O)c3cccs3)cc2)cc1 | -3% | 19% | -3% | 32% | -7% | -13% | . | . | .
Cc1ccc(-n2c(-c3cc(-c4ccco4)[nH]n3)n[nH]c2=S)c(Br)c1 | -7% | 7% | 32% | -10% | -11% | 135% | . | . | .
O=C1CCC/C1=C/Nc1ccc(Cl)cc1 | -2% | 12% | 12% | -9% | -6% | -13% | . | . | .
COc1ccc(NC(=S)NC(NC(=O)c2ccccc2Cl)C(Cl)(Cl)Cl)c([N+](=O)[O-])c1 (stereo unspecified) | -15% | -1% | 8% | ? | -3% | 10% | . | . | .
CN(CCC#N)C(=O)COC(=O)c1c2c(nc3ccccc13)/C(=C\c1ccco1)CC2 | 22µM* | . | 11µM* | . | 11µM* | 4µM* | 17* | . | 34*
O=C(O)CCN1C(=O)/C(=C/c2cn(-c3ccccc3)nc2-c2cccs2)SC1=S | 89µM* | -2% | 14% | -16% | 35µM* | 32µM* | 19* | . | 43*
COc1cccc2c1C(=O)c1c(O)c3c(c(O)c1C2=O)CC(O)(C(C)=O)CC3OC1CC(N(C)C)C(O)C(C)O1 (stereo unspecified) | ? | . | 18% | . | 11µM* | 22µM* | 11* | 24* | 19*
COc1ccc(NC(=O)c2ccc(NC(=O)COC(=O)CC(NC(=O)c3ccccc3Cl)c3ccccc3)cc2)cc1 (stereo unspecified) | -24% | -9% | -11% | -13% | -20% | 28% | . | . | .
CC1CCCCC1NC(=O)COC(=O)c1c2c(nc3ccccc13)/C(=C\c1ccco1)CC2 (stereo unspecified) | 22µM* | . | 11µM* | . | 10µM* | 3.2µM* | 60* | 21* | 34*
Cc1cccc2c1NC(=O)C2=O | 50µM* | . | ? | . | 8.9µM* | 8.9µM* | 42* | 15* | 17*
O=C(O)CCNc1cc(N2CCN(C(=O)c3ccco3)CC2)c2noc3c2c1C(=O)c1ccccc1-3 | 13µM* | -34% | 5% | 18µM* | 3.2µM* | ? | 17* | ? | 6.7* | PGK validate=21µM*

Screening data from PubChem.
